In the library only some 8.8% were active in any assay of this set; here they are far more common.
HTT aggregate: mutant huntingtin aggregation inhibition | PC12 HttQ103-GFP aggregates, Acumen cytometry, 40 h | Potency, µM (doses to about 46.1 µM), usual class: inhibitors | hit rate 1.1% among 220,000 | AID 1688; active means well fitted curve in the direction sought with a large enough effect; inconclusive means small, poorly fitted or top-dose-only effect, or another doubt; inactive means no such curve, though single readings can be large; an effect the other way counts as inactive or inconclusive; further: nearly all actives have a fitted effect of over 60% in size
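Using laser scanning cytometry, GFP-positive aggregates were counted after lysis of PC12 cells induced with 100 nM tebufenozide to express HTT exon 1 Q103–GFP. Compounds were tested in titration.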
ALDH1A1 inh: blocks purified human ALDH1A1 activity; P00352; Purified ALDH1A1, NADH fluorescence, propionaldehyde substrate; Potency, µM (series often up to 75.3 µM), usual class: inhibitors; hit rate 7.3% among 220,000; AID 1030
Target sequence (P00352 whole entry, looked up): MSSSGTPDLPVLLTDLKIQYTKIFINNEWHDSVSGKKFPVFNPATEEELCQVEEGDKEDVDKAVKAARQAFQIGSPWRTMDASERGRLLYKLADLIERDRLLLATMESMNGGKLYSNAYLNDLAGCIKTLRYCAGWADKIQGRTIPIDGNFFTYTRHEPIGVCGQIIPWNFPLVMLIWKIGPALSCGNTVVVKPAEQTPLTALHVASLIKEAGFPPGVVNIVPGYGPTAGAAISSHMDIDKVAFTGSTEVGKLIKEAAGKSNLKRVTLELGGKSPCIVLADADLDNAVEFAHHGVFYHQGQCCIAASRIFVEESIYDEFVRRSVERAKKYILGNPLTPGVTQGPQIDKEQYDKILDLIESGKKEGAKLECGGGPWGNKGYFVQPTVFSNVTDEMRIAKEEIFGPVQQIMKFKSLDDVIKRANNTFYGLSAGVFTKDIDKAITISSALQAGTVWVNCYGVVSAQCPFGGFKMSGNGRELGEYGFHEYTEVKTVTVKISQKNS
Lamin A splicing: LMNA splicing modulation | Potency, µM (doses to about 46.1 µM), actives largely listed as inhibitors | hit rate 0.01% among 200,000 | HeLa LMNA splicing GFP/RFP minigene ratio, 48 h; active means well fitted inhibition curve with a large enough effect in the signal ratio, with a control signal flat, not every such curve was filed as active; inconclusive means small, poorly fitted or top-dose-only effect, or effect the other way, or a change in a side signal; the % refers to the signal ratio
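S3 HeLa cells stably expressing lamin A-EGFP splicing minigene plus DsRed2, 600 cells/well, 48 h compound exposure at 37C. Laser-scanning cytometry; analysed as GFP (500-530 nm)/RFP (575-640 nm) total intensity ratio; 0.5% DMSO vehicle.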
HPGD inh: blocks human HPGD enzyme activity; hit rate 4.3% among 150,000; purified HPGD, NADH fluorescence kinetic, PGE2 substrate; Potency, µM, most hits filed as inhibitors
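20 nM HPGD preincubated 15 min at room temperature with compound in 50 mM Tris-HCl pH 8, 0.01% Tween 20. Started with 1 mM NAD+ and 30 uM prostaglandin E2; NADH fluorescence (360/450 nm) read 5 times over 30-s intervals, last minus first.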
HTT cytoprotect: protects HTT-Q103 PC12 cells, measured by ATP; PC12 HTT-Q103 induced, cytoprotection, ATP luminescence, 40 h; Potency, µM (doses to about 56.4 µM), most hits filed as activators; hit rate 0.14% among 230,000; active means well fitted curve in the direction sought with a large enough effect; inconclusive means small, poorly fitted or top-dose-only effect, or another doubt; inactive means no such curve, though single readings can be large; an effect the other way counts as inactive or inconclusive; further: nearly all actives have a fitted effect of over 45% in size
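ATP quantification (ATPlite) reports survival of PC12 cells in which tebufenozide, 100 nM final, switches on Htt exon 1 with 103 glutamines linked to GFP; compounds are titrated.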
Large screens that a line does not name were inactive. Unless noted, the call rests on the fitted dose curve; in most records, active means well fitted inhibition curve with a large enough effect (not every such curve was filed as active); inconclusive means small, poorly fitted or top-dose-only effect, or another doubt; inactive means no such curve, though single readings can be large or run the other way.

C[C@]1(C(=O)O)CCC[C@]2(C)c3cc(O)ccc3CC[C@@H]12	none (no result: HTT aggregate, Lamin A splicing)
O=C(O)CCn1cc(C=C2C(=O)NC(=O)NC2=O)c(-c2ccc(Br)cc2)n1	HTT aggregate inconclusive, Lamin A splicing inconclusive, HPGD inh 28.2µM (no result: HTT cytoprotect)
COc1ccc(C(C)=O)cc1COC(=O)c1ccc2ccccc2n1	ALDH1A1 inh 14.1µM (no result: HPGD inh)
CCN1CCN(Cc2cc(C(C)(C)C)c(O)c(C(C)(C)C)c2)CC1	ALDH1A1 inh 28.2µM
N#C/C(N)=C(/N)C#N	none (no result: HTT aggregate, Lamin A splicing)
CC1=CCCC2C1(C)CCC(C)C2(C)CC/C(C)=C/C[n+]1cn(C)c2c(N)ncnc21 (configuration not stated)	ALDH1A1 inh 17.8µM (no result: HTT aggregate, Lamin A splicing)
COc1cc(/C=C2\C(=O)NC(=O)N(c3ccccc3)C2=O)cc(OC)c1OC	ALDH1A1 inh 12.6µM, HPGD inh inconclusive
COc1ccc(OC)c(N2C(=O)NC(=O)/C(=C\c3ccc([N+](=O)[O-])s3)C2=O)c1	HTT aggregate inconclusive, ALDH1A1 inh 25.1µM (no result: HPGD inh)
O=P(O)(OP(=O)(O)c1ccccc1)c1ccccc1 (tested in a mixture with another compound)	none (no result: HTT aggregate, Lamin A splicing)
CCN1CCN(Cc2ccc(C)cc2)CC1	ALDH1A1 inh inconclusive
[O-]/[N+](=N\O)c1ccccc1	ALDH1A1 inh 10µM, HPGD inh 12.6µM (no result: HTT aggregate, Lamin A splicing)
CC(C)c1cc2c(c(O)c1O)[C@]1(C(=O)O)CCCC(C)(C)C1CC2 (some centres not stated)	ALDH1A1 inh 15.8µM, HPGD inh 3.16µM (no result: HTT aggregate, Lamin A splicing)
ClCCCl	ALDH1A1 inh inconclusive (no result: HTT aggregate, Lamin A splicing)
CC/C(=N\Nc1cccc2ccccc12)c1c(O)[nH]c(=O)[nH]c1=O	ALDH1A1 inh 14.1µM, HPGD inh inconclusive
CS/C(N)=C(C#N)/C(C#N)=C(\N)SC	ALDH1A1 inh 7.08µM, HPGD inh inconclusive (no result: HTT aggregate, Lamin A splicing)
CCCCCn1c(=O)c(C(=O)NCc2ccncc2)c(O)c2ccccc21	HTT aggregate 22.4µM, ALDH1A1 inh inconclusive, Lamin A splicing inconclusive, HPGD inh inconclusive
C[C@@]12CCC[C@](C)(C(=O)O)[C@@H]1CCc1ccc(O)cc12	none (no result: HTT aggregate, ALDH1A1 inh, Lamin A splicing, HPGD inh)
COc1ccc(N2C(=O)NC(=O)/C(=C\c3ccccc3[N+](=O)[O-])C2=O)cc1	ALDH1A1 inh 18.9µM (no result: HPGD inh)
COP(=O)(OC)O/C(=C\Cl)c1cc(Cl)c(Cl)cc1Cl	ALDH1A1 inh inconclusive (no result: HTT aggregate, Lamin A splicing)
O=c1c2ccccc2nc(/C=C/c2ccc(O)cc2)n1-c1ccccc1O	none (no result: Lamin A splicing, HPGD inh)
CCc1ccccc1N1C(=O)/C(=C/c2ccc(N3CCN(C)CC3)o2)C(=O)NC1=S	HTT aggregate inconclusive, ALDH1A1 inh inconclusive, Lamin A splicing inconclusive (no result: HTT cytoprotect)
CN1CCN(S(=O)(=O)c2cnc(Cl)c(Br)c2)CC1	ALDH1A1 inh 2.51µM, Lamin A splicing inconclusive
O=c1c2ccccc2nc(/C=C/c2cccnc2)n1Cc1ccccc1	ALDH1A1 inh 5.01µM (no result: Lamin A splicing, HPGD inh)
O=C(O)CBr	none (no result: HTT aggregate, Lamin A splicing)
CC(C)n1cc2c3c(cccc31)[C@@H]1C[C@H](C(=O)O[C@@H](C)[C@H](C)O)CN(C)[C@H]1C2	none (no result: HTT aggregate, ALDH1A1 inh, Lamin A splicing, HPGD inh)
Cc1cccc(N2C(=O)/C(=C/c3ccc(N4CCN(C)CC4)o3)C(=O)NC2=S)c1C	ALDH1A1 inh 14.1µM (no result: HTT cytoprotect)
O=[N+]([O-])c1cc(Cl)c(Cl)c(Cl)c1	ALDH1A1 inh inconclusive (no result: HTT aggregate, Lamin A splicing)
CCN1CCN(S(=O)(=O)c2ccc(Cl)nc2)CC1	ALDH1A1 inh 25.1µM
O=C1C(Cl)=C(Cl)C(=O)C(Cl)=C1Cl	ALDH1A1 inh 0.398µM, HPGD inh 0.891µM (no result: HTT aggregate, Lamin A splicing)
CC(C)c1cc2c(c(O)c1O)[C@@]1(C(=O)O)CCCC(C)(C)[C@@H]1CC2	ALDH1A1 inh 14.1µM, HPGD inh 15.8µM (no result: HTT aggregate, Lamin A splicing, HTT cytoprotect)
CCOc1ccc(N2C(=O)NC(=O)/C(=C\c3ccccc3[N+](=O)[O-])C2=O)cc1	none (no result: ALDH1A1 inh, Lamin A splicing, HPGD inh)
O=C1NC(=O)N(c2ccccc2)C(=O)/C1=C\c1ccc([N+](=O)[O-])s1	none (no result: ALDH1A1 inh, Lamin A splicing, HPGD inh)
CCN1CCN(c2ccc(NC(C)=O)cc2Cl)CC1	none (no result: HPGD inh)
C[C@]12Cc3cn4c(nc3C=C1CC[C@H]1[C@@H]2CC[C@@]2(C)[C@H]1CC[C@@]2(O)C#N)nc1ccccc14	none (no result: HTT aggregate, ALDH1A1 inh, Lamin A splicing, HPGD inh)
CC(C)(C)C(=O)CP(=O)(O)O	none (no result: HTT aggregate, Lamin A splicing)
CO[C@@H]1CC=C2CCN3CCC4=C(CC(=O)OC4)[C@]23C1	none (no result: HTT aggregate, ALDH1A1 inh, Lamin A splicing, HPGD inh)
O=[N+]([O-])/C=C/c1ccccc1	none (no result: HTT aggregate, Lamin A splicing)
COc1ccc(/C=C2/C(=O)NC(=O)N(c3ccc(C)c(C)c3)C2=O)cc1CN1C(=O)c2ccccc2C1=O	ALDH1A1 inh 7.94µM, HPGD inh 10µM
NC(=NCCC[C@@H](N)C(=O)O)N[N+](=O)[O-]	none (no result: HTT aggregate, ALDH1A1 inh, Lamin A splicing, HPGD inh)

Assay outcomes deposited in PubChem BioAssay by National Center for Advancing Translational Sciences (NCATS).
